According to PubChem BioAssay (NCATS):
Results filed as inconclusive are left out. Activity calls are given as the source filed them. Unless noted, calls come from the whole dose curve.

Key:
[1] = target: Androgen receptor (Homo sapiens) (UniProt P10275); assay: qHTS assay for small molecule agonists of androgen receptor signaling (AID 588515; active = well fitted curve in the direction sought with a large enough effect in the signal ratio, with a control signal flat; the % refers to the signal ratio; note: % is set by controls: 0 for no effect and ±100 for the full control effect); conditions: AR-UAS-bla HEK293, beta-lactamase ratio, agonist 16 h; stronger effect = higher value
Procedure, shortened: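 EC50 and efficacy came from Hill fits of titrations (up to 92 uM) normalized to 30 nM R1881 as 100% and DMSO as 0%. Compound exposure was 16 h at 37 C on AR-UAS-bla HEK293 cells, with a 405/460/530 nm CCF4 fluorescence read.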

[2] = target: Bile acid receptor (Homo sapiens) (UniProt Q96RI1); assay: qHTS assay for small molecule antagonists of farnesoid X receptor signaling (AID 588526); note: % is set by controls: 0 for no effect and ±100 for the full control effect
Procedure, shortened: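 Concentration-response titrations were fitted to the Hill equation for half-maximal inhibition and maximal response, with data normalised to 50 uM chenodeoxycholic acid and DMSO control wells. Cells: FXR-UAS-bla HEK293T, dialyzed FBS.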

[3] = target: Bile acid receptor (Homo sapiens) (UniProt Q96RI1); assay: qHTS assay for small molecule agonists of farnesoid X receptor signaling (AID 588527); conditions: HEK293T FXR-UAS-bla, beta-lactamase ratio, 16 h; activation: stronger effect = higher value;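 note: series mostly up to about 77 µM; 0% = vehicle basal and 100% = reference agonist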
Procedure, shortened: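 FXR-UAS-bla HEK293T, 10% dialyzed FBS; cpds up to 92 uM titration, 16 h 37 C; CCF4 dye 2 h RT; fluorescence. Normalized to chenodeoxycholic acid 100 uM (100%) and DMSO (0%); Hill fit gives EC50, efficacy.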

[4] = target: Glucocorticoid receptor (Homo sapiens) (UniProt P04150); assay: qHTS assay for small molecule agonists of glucocorticoid receptor signaling (AID 588532; active = well fitted curve in the direction sought with a large enough effect in the signal ratio, with a control signal flat; the % refers to the signal ratio;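 note: 100% = dexamethasone at 0.1 µM and 0% = DMSO only wells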); conditions: HeLa MMTV-bla, beta-lactamase ratio, agonist, 18 h; activation: stronger effect = higher value, percent of dexamethasone control, DMSO zero
Procedure, shortened: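 Titration series, up to 92 uM, applied to GRE-bla HeLa cells for 18 h at 37 C. Detection by CCF4 FRET substrate after 2 h at RT.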

[5] = target: Glucocorticoid receptor (Homo sapiens) (UniProt P04150); assay: qHTS assay for small molecule antagonists of glucocorticoid receptor signaling (AID 588533; active = well fitted inhibition curve with a large enough effect in the signal ratio, with a control signal flat, not every such curve was filed as active; the % refers to the signal ratio;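 note: cells stimulated with 2 nM dexamethasone as agonist; % is set by controls: 0 for no effect and ±100 for the full control effect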)
Procedure, shortened: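 Antagonist-mode qHTS: compound titrations added to GRE-bla HeLa cells, then dexamethasone 2 nM final; 18 h, 37 C. CCF4 FRET fluorescence normalized to dexamethasone and DMSO; IC50 from Hill fit.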

[6] = qHTS assay for small molecule antagonists of peroxisome proliferator-activated receptor delta signaling (AID 588535; active = well fitted inhibition curve with a large enough effect in the signal ratio, with a control signal flat, not every such curve was filed as active; the % refers to the signal ratio;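 for max response: cells co-treated with a PPAR-delta agonist as stimulator during compound exposure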); conditions: HEK293T PPARd-UAS-bla, beta-lactamase FRET ratio, 18 h; 460 nm channel
Procedure, shortened: (§1)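 Reporter: UAS-bla under PPAR-delta response element, HEK293T host. Medium: 2% charcoal/dextran FBS. Dosing: titration, 18 hrs, 37 C. Detection: CCF4, 2 hrs RT, 405 ex/460 and 530 em.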

[7] = target: Peroxisome proliferator-activated receptor delta (Homo sapiens) (UniProt Q03181); assay: as above
Procedure, shortened: as §1

[8] = qHTS assay for small molecule activators of the human pregnane X receptor (PXR) signaling pathway (AID 720659; call rule not given here; note: 0% is about no effect)
[9] = target: Androgen receptor (Homo sapiens) (UniProt P10275); assay: qHTS assay for small molecule antagonists of androgen receptor signaling (AID 588516; active = well fitted curve in the direction sought with a large enough effect in the signal ratio, with a control signal flat, not every such curve was filed as active; the % refers to the signal ratio; note: % is set by controls: 0 for no effect and ±100 for the full control effect)
Procedure, shortened: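 Compounds tested in titration against 10 nM R1881 in AR-responsive bla reporter HEK 293 cells; CCF4 fluorescence (460/530 nm) after 16 h exposure gave IC50 and efficacy.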

[10] = target: Peroxisome proliferator-activated receptor gamma (Homo sapiens) (UniProt P37231); assay: qHTS assay for small molecule antagonists of peroxisome proliferator-activated receptor gamma signaling (AID 588537; active = well fitted inhibition curve with a large enough effect in the signal ratio, with a control signal flat, not every such curve was filed as active; the % refers to the signal ratio;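 note: reporter cells co-stimulated with 50 nM rosiglitazone agonist during compound treatment; % of control where 0% means no effect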)
Procedure, shortened: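 We seeded GeneBLAzer HEK293 reporter cells at 3000 per well, allowed 6-6.5 h attachment at 37 C, then co-treated with test compound titrations and 50 nM rosiglitazone overnight (16 h). Inhibition was quantified from 460/530 nm emission ratios.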

[11] = qHTS assay for small molecule agonists of the antioxidant response element (ARE) signaling pathway (AID 651741; active = well fitted activation curve with a large enough effect in the signal ratio; the % refers to the signal ratio; note: potency is the fitted concentration of half-maximal effect; for activation: % of control where 0% means no effect)
Procedure, shortened: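 Compounds in DMSO are pinned onto HepG2 ARE-bla cells (2,000/well) that were preincubated 5 h; plates stay 16 h at 37 C, then beta-lactamase activity is detected with LiveBLAzer B/G substrate by fluorescence.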

[12] = target: Thyroid hormone receptor beta (Homo sapiens) (UniProt P10828); assay: qHTS assay for small molecule antagonists of thyroid hormone receptor beta signaling (AID 588547; active = well fitted inhibition curve with a large enough effect in the signal ratio, with a control signal flat, not every such curve was filed as active; the % refers to the signal ratio); conditions: TR-UAS-bla HEK293, beta-lactamase ratio, antagonist mode, 18 h
Procedure, shortened: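 TR-UAS-bla GripTite HEK293 cells in 2% charcoal/dextran FBS medium were preincubated 4 h at 37 C, given compound (0.59 nM to 92 uM) plus 0.4 nM T3 (final) for 18 h, then CCF4 for 2 h at RT; Hill fit gave IC50.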

Sequence of Peroxisome proliferator-activated receptor delta (Homo sapiens) (Q03181 whole entry, looked up): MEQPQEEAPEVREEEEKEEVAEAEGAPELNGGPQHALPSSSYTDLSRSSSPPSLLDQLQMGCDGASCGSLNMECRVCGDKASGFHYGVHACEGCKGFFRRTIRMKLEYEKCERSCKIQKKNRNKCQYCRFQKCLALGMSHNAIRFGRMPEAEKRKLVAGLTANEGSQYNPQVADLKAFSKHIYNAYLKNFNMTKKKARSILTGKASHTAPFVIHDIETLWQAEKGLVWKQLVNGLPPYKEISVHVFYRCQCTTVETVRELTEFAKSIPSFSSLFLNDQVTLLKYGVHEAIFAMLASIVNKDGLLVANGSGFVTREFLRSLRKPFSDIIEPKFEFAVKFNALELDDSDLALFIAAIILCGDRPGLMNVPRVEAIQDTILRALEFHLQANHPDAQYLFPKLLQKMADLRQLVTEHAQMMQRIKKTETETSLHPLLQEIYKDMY
Sequence of Androgen receptor (Homo sapiens) (P10275 whole entry, looked up): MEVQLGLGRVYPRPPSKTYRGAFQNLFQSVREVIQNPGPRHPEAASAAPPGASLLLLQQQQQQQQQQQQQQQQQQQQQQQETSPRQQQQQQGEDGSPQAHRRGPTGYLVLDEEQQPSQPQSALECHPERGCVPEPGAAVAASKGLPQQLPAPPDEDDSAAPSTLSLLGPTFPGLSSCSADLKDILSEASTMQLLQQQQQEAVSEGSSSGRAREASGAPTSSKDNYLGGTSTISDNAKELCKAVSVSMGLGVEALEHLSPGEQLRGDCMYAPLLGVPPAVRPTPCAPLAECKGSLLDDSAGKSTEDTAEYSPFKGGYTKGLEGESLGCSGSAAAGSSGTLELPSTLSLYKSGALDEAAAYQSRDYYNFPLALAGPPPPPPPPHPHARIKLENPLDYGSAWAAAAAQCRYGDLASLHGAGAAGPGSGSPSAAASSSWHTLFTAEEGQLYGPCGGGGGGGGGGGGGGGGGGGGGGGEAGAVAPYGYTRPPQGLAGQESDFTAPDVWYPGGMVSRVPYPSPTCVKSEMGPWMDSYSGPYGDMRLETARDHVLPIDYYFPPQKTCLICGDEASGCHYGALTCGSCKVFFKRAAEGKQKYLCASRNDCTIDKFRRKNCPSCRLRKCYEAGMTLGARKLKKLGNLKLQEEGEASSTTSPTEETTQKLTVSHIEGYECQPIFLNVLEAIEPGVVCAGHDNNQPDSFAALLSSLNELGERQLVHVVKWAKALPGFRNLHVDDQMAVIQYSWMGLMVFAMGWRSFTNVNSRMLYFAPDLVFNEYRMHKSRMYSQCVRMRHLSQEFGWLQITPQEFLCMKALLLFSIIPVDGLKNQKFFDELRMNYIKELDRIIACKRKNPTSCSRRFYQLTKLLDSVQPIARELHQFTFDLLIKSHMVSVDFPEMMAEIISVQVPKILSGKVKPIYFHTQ
Sequence of Glucocorticoid receptor (Homo sapiens) (P04150 whole entry, looked up): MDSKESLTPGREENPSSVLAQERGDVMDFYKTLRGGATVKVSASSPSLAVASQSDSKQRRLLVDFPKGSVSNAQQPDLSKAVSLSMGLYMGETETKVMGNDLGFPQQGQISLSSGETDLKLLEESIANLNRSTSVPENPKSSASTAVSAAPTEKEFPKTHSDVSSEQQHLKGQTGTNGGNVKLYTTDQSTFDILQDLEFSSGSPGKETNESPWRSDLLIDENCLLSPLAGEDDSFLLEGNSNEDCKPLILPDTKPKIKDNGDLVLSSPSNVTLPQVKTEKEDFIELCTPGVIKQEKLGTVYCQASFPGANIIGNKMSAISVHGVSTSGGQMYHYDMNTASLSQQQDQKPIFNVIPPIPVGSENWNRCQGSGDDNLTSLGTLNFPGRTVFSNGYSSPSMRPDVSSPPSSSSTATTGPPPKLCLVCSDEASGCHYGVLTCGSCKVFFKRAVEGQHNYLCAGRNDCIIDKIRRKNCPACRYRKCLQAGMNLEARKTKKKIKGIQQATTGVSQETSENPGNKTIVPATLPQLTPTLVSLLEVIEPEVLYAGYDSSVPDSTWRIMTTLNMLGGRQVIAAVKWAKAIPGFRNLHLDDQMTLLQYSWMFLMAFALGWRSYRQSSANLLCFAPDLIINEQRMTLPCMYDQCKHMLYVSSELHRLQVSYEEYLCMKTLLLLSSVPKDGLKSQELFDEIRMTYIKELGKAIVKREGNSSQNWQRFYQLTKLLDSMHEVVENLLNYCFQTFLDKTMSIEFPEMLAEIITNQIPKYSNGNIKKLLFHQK
Sequence of Thyroid hormone receptor beta (Homo sapiens) (P10828 whole entry, looked up): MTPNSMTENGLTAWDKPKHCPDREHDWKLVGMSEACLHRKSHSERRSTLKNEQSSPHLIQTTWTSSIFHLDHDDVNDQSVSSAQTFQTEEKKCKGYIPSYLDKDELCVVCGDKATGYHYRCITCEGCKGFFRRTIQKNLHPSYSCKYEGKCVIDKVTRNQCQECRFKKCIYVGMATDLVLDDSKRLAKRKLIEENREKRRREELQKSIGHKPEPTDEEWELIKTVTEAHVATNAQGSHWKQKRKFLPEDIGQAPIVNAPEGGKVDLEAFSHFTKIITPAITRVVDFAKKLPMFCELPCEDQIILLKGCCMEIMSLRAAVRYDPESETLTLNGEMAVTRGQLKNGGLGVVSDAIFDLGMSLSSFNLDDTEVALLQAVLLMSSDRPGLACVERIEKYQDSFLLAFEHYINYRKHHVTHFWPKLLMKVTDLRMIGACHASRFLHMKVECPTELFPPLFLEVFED
Sequence of Bile acid receptor (Homo sapiens) (Q96RI1 whole entry, looked up): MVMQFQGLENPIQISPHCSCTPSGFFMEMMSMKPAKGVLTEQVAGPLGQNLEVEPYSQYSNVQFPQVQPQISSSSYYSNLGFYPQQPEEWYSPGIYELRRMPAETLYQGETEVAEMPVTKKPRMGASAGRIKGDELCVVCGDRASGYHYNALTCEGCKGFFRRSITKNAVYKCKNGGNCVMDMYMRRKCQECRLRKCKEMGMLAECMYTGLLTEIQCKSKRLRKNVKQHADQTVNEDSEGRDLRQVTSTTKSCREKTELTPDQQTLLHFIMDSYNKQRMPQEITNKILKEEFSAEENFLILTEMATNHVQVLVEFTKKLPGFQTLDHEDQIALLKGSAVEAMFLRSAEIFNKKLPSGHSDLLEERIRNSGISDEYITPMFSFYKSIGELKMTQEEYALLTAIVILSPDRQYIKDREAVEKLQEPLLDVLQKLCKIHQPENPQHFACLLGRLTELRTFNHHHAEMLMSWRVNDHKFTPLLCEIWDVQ
Sequence of Peroxisome proliferator-activated receptor gamma (Homo sapiens) (P37231 whole entry, looked up): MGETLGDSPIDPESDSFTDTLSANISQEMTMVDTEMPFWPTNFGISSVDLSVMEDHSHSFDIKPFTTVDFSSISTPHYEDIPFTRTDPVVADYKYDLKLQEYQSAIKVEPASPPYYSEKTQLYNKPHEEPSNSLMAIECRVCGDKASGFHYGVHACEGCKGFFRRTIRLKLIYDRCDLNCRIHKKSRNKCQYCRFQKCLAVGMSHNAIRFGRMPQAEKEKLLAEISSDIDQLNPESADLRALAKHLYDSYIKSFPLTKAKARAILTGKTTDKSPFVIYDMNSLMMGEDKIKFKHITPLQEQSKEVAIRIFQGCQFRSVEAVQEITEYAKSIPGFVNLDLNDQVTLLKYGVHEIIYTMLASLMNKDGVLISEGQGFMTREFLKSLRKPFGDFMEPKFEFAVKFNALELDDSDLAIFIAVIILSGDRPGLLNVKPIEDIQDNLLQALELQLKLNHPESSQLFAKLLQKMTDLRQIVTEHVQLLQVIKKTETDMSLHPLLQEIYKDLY

CCOP(=O)(OCC)OC(Cl)C(Cl)(Cl)Cl (stereo not drawn)
inactive: activation [1] -3.01% | Potency [2] | activation [3] 4.93% | activation [4] -1.92% | Potency [5] | Potency [7] | outcome [8]
51.3%: max response [6]

CC1=C(C(=O)Nc2ccccc2)SCCO1
inactive: activation [1] -8.15% | Potency [9] | activation [3] -5.36% | activation [4] -5.7% | Potency [5] | Potency [10] | Potency [11]

COc1cc(OC)nc(NC(=O)NS(=O)(=O)c2ncccc2C(F)(F)F)n1
inactive: activation [1] 3.3% | Potency [2] | activation [4] -18.1% | Potency [5] | Potency [7] | outcome [8]
-12.7%: max response [6]

COC(=O)c1sccc1S(=O)(=O)NC(=O)Nc1nc(C)nc(OC)n1
inactive: activation [4] -2.71% | Potency [7] | Potency [10] | Potency [11] | outcome [8]
-31.9%: max response [6]

CS/C(C)=N/OC(=O)N(C)SN(C)C(=O)O/N=C(\C)SC
-23.5%: max response [6]
inactive: activation [1] -1.29% | Potency [2] | activation [3] 3.69% | activation [4] 10.5% | Potency [5] | Potency [7] | activity change % (negative = inhibition) [12] -7.26% | Potency [11] | outcome [8]

CCOP(=O)(OCC)SCSP(=S)(OCC)OCC
-37.2%: max response [6]
inactive: activation [1] -6.59% | Potency [2] | activation [3] 10.4% | activation [4] -5.04% | Potency [5] | Potency [7] | Potency [10] | activity change % (negative = inhibition) [12] -5.46%

CCOP(=S)(OCC)Oc1nc(Cl)n(C(C)C)n1
inactive: activation [4] 12.9% | Potency [10]

CCOc1nc(C(Cl)(Cl)Cl)ns1
-34.9%: max response [6]
inactive: Potency [7] | activity change % (negative = inhibition) [12] 11.9%

Nc1c(Cl)c(F)nc(OCC(=O)O)c1Cl
inactive: activation [1] 0.917% | Potency [9] | activation [4] -4.31% | Potency [5] | Potency [10] | outcome [8]

CCOP(=O)(OCC)Oc1ccc2c(C)c(Cl)c(=O)oc2c1
36%: max response [6]
inactive: activation [1] -0.972% | Potency [2] | activation [3] 2.16% | activation [4] -3.39% | Potency [5] | Potency [7]

O=C1c2ccccc2C(=O)C1C(=O)C(c1ccccc1)c1ccc(Cl)cc1 (stereo not drawn)
active: Potency [11] 54.5 µM
65.6%: max response [6]
inactive: activation [1] -4.67% | activation [4] -5.26% | Potency [7] | activity change % (negative = inhibition) [12] 15%

CCSCCSP(=O)(OC)OC
-10.5%: max response [6]
inactive: activation [1] -9.34% | activation [4] 8.21% | Potency [5] | Potency [7] | activity change % (negative = inhibition) [12] 4.21% | outcome [8]
